Each structure is given as a SMILES string. Where a name gives a salt, the structure may show the parent alone.

The subject of this experiment is FB. The experiment is described as follows: Euclidean distance of Cell Painting phenotypic profile (signed KS, 77 features) to DMSO centroid (dimensionless distance); 5 or 10 uM (library dependent); higher = stronger phenotypic change vs DMSO (phenoactivity). The settings on record: 48 h. Put shortly:
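Stained cells were imaged confocally at 20X with 9 fields per well, after 48 h of exposure to library compounds at 10 or 5 uM (set by library; 0.1% DMSO final). The cells were five cancer lines and a healthy fibroblast line. From the images, Harmony extracted 77 features, each expressed as a signed Kolmogorov-Smirnov statistic relative to same-plate vehicle wells. Phenoactivity is measured as Euclidean distance to the median vehicle profile, using plate-position-corrected, correlation-weighted profiles averaged across replicates at the top dose.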
The molecule `C#C[C@]1(O)CC[C@H]2[C@@H]3CCc4cc(OC)ccc4[C@H]3CC[C@@]21C` [Mestranol] gave an Euclidean distance of 1.26.

For the molecule `CCCC1CC(C(=O)NC(C(C)Cl)C2OC(SC)C(O)C(O)C2O)N(C)C1` (stereo not given) [Clindamycin alcoholate], the Euclidean distance was 0.986.

Molecule `Nc1nc(=O)c2nc(CNc3ccc(C(=O)N[C@@H](CCC(=O)O)C(=O)O)cc3)cnc2[nH]1` [Folic acid] gave an Euclidean distance of 0.817.

In turn, `Cc1ccc(NCCCc2ccccc2)c(N)c1` registered an Euclidean distance of 0.816.

Molecule `COC(=O)N[C@H](C(=O)N1CCC[C@H]1c1nc(-c2ccc3c(c2)O[C@@H](c2ccccc2)n2c-3cc3cc(-c4c[nH]c([C@@H]5CCCN5C(=O)[C@@H](NC(=O)OC)C(C)C)n4)ccc32)c[nH]1)C(C)C` [Elbasvir] registered an Euclidean distance of 1.97.

`O=c1ccn([C@@H]2O[C@H](COP(=O)(O)OP(=O)(O)OP(=O)(O)OP(=O)(O)OC[C@H]3O[C@@H](n4ccc(=O)[nH]c4=O)[C@H](O)[C@@H]3O)[C@@H](O)[C@H]2O)c(=O)[nH]1` [Diquafosol Tetrasodium]: the Euclidean distance was 1.1.

`O=C1Nc2ccccc2C1=O` [Isatin] gave an Euclidean distance of 1.29.

With `CC1(C)NC(=O)N(c2ccc([N+](=O)[O-])c(C(F)(F)F)c2)C1=O` [Nilutamide], the Euclidean distance worked out at 0.9.

`CC12CCC(CC1=O)C2(C)C` (stereo not given) [Camphor]: the Euclidean distance was 0.818.

For `CCCCc1nc(Cl)c(CO)n1Cc1ccc(-c2ccccc2-c2nnn[nH]2)cc1` [Losartan Potassium (DuP 753)], the Euclidean distance came out at 0.722.

`C[C@@H]1C[C@H]2[C@@H]3CCC4=CC(=O)C=C[C@]4(C)[C@@]3(F)[C@@H](O)C[C@]2(C)[C@@]1(O)C(=O)CO` [Dexamethasone (DHAP)]: the Euclidean distance is 1.75.

The molecule `O=C(NC1CCOCC1)c1ccc(-c2cc(-c3c[nH]nc3-c3ccccn3)ccn2)cc1` gave an Euclidean distance of 1.3.

`COC(=O)Nc1nc2cc(Sc3ccccc3)ccc2[nH]1` [Fenbendazole] came in with an Euclidean distance of 2.21.

`CS(=O)(=O)c1ccc(-c2cnc(N)c(C(=O)Nc3ccccc3)n2)cc1` displayed an Euclidean distance of 1.27.

With `CC(C)(Oc1ccc(C(=O)c2ccc(Cl)cc2)cc1)C(=O)O` [Fenofibric acid], the Euclidean distance came out at 1.59.

In turn, `Cc1[nH]c(/C=C2\C(=O)Nc3ccccc32)c(C)c1CCC(=O)O` [TSU-68 (SU6668. Orantinib)] gave an Euclidean distance of 0.825.

Molecule `CNC[C@H](O)c1cccc(O)c1` [Phenylephrine HCl] gave an Euclidean distance of 1.34.

As to `CCCCCOc1ccccc1/C(=C\SC)n1ccnc1` [Neticonazole Hydrochloride], the Euclidean distance was determined as 0.825.

Regarding `NC[C@H](O)c1ccc(O)c(O)c1` [Noradrenaline bitartrate monohydrate], the Euclidean distance stood at 1.17.

The molecule `CC(C)(O)c1ccccc1CC[C@@H](SCC1(CC(=O)O)CC1)c1cccc(/C=C/c2ccc3ccc(Cl)cc3n2)c1` [Montelukast Sodium] registered an Euclidean distance of 0.512.

On to `CN1CCN(CCOc2cc(OC3CCOCC3)c3c(Nc4c(Cl)ccc5c4OCO5)ncnc3c2)CC1` [Saracatinib (AZD0530)], for which the Euclidean distance was found to be 3.97.

Regarding `O=C(Nc1cccnc1)N1CCC(Cc2cccc(Oc3ccc(C(F)(F)F)cn3)c2)CC1`, the Euclidean distance was determined as 0.825.

Regarding `Nc1nc(NC2CC2)c2ncn([C@H]3C=C[C@@H](CO)C3)c2n1` [Abacavir], the Euclidean distance stood at 1.21.

`C=C1/C(=C\C=C2/CCC[C@]3(C)[C@@H]([C@H](C)/C=C/[C@H](C)C(C)C)CC[C@@H]23)C[C@@H](O)C[C@@H]1O` [Doxercalciferol]: the Euclidean distance stood at 1.9.

With `C=C1CC/C=C(/C)CC[C@@H]2[C@@H]1CC2(C)C` [Œ≤-Caryophyllene], the Euclidean distance was determined as 0.747.

Molecule `NCc1ccc(S(N)(=O)=O)cc1` [Mafenide Acetate] returned an Euclidean distance of 1.07.

For `Nc1nc(F)nc2c1ncn2[C@@H]1O[C@H](COP(=O)(O)O)[C@@H](O)[C@@H]1O` [Fludarabine Phosphate], the Euclidean distance was determined as 3.2.

Take `CCOC(=O)N1CCC(=C2c3ccc(Cl)cc3CCc3cccnc32)CC1` [Loratadine]: the Euclidean distance stood at 1.05.

`COc1ccc2c(c1)c(CC(=O)O)c(C)n2C(=O)c1ccc(Cl)cc1` [Indomethacin] showed an Euclidean distance of 0.86.

Consider `NC(=O)N1c2ccccc2CC(=O)c2ccccc21` [Oxcarbazepine], for which the Euclidean distance was determined as 1.19.

In turn, `CC(C)CCCC(C)N` (stereo not given) [Octodrine (2-Amino-6-methylheptan)] returned an Euclidean distance of 1.24.

Molecule `CN(C)C(=O)COC(=O)Cc1ccc(OC(=O)c2ccc(NC(=N)N)cc2)cc1` [Camostat Mesilate] gave an Euclidean distance of 0.645.

For `C[C@]12CC[C@@H]3c4ccc(O)cc4CC[C@H]3[C@@H]1CCC2=O` [Estrone], the Euclidean distance was 1.21.

Take `Cc1ccnc(NS(=O)(=O)c2ccc(N)cc2)n1` [Sulfamerazine]: the Euclidean distance is 0.862.

As for `CCNC(=O)c1[nH]nc(-c2cc(Cl)c(O)cc2O)c1-c1ccc(OC)cc1`, the Euclidean distance came out at 3.65.

In the case of `CC[C@@H]1C(=O)OC[C@@H]1Cc1cncn1C` [Pilocarpine HCl], the Euclidean distance worked out at 0.78.

On to `C[C@H]1O[C@@H](n2cc(F)c(=O)[nH]c2=O)[C@H](O)[C@@H]1O` [Doxifluridine], for which the Euclidean distance is 0.864.

Turning to `Cc1ccccc1C(=O)Nc1ccc(C(=O)N2CCCC(O)c3cc(Cl)ccc32)c(C)c1` (stereo not given) [Tolvaptan], the Euclidean distance was 1.14.

For `C[C@@H](N)[C@H]1CC[C@H](C(=O)Nc2ccncc2)CC1`, the Euclidean distance was determined as 2.59.

On to `CC(CCc1ccccc1)NCC(O)c1ccc(O)c(C(N)=O)c1` (stereo not given) [Labetalol HCl], for which the Euclidean distance turned out to be 1.03.

The record behind these values is the supplement of paper PMC10127200.
